The values below come from the supplement of paper PMC6555819.

The test system of this assay is LXRb:RXRa (NR concentration 270 nM, RXRa partner concentration 90 nM). Put plainly: PBM binding z-score (relative to random genomic background probes); higher = stronger binding; sequences stand for … in GC…GCGATTGACAGCGTAGAATGAAGG
The method, then: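 Protein-binding microarray (Agilent 4x180K custom design, double-stranded 60-nt probes: 5' GC cap, 34-nt variable region, 24-nt constant primer region; full probe sequence given). Purified or IVT nuclear receptor:RXRα heterodimers (3:1 NR:RXRα, mostly 270:90 nM) or homodimers were incubated for 1 h in PBS with 2% milk and no ligand, then detected with Alexa488 antibodies. Fluorescence from o1-orientation probes (~5 replicates averaged) was converted to z-scores against 500 random hg19 background probes. Variable regions are seed direct-repeat (DR0–DR5) sites, all their single-nucleotide variants and half-site ablations.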
In turn, GCTGCTAGGTCAACTGATGGTCATCTAAAGCTCG returned a PBM binding z-score of 2.18. On to CGTCAAACTTCAACTAAGGTAACGTAAAGCACGC, for which the PBM binding z-score was 0.543. Take CCTACGGGGCCACGAAAGGTCATTGATTCAGTGA: the PBM binding z-score worked out at 5.02.

CCTACTGGGCCATTCAGAGGGCATTGATCATATG registered a PBM binding z-score of -0.224. TCGCCTAGGTCATGGGCCAGTATACCACGCGAAC: the PBM binding z-score came out at 2.29. As to ATCGAAAGGTCGTGAGGTAAGTATACAGAAAGGC, the PBM binding z-score is 3.5. Next, CCTAGTGGGCCAAGGTCATTGATCAGTCAAAGCA: 2.79; TATTCAGGGTCAAAGGCCAGAGTACGAATGTCGA: 5.77; TACCCTAGGTCATGGGCCAGTATACCACGCGAAC: 4.07.

Consider AATACAGGGTCATCTTAGGCCAGAGTACGCACAG, for which the PBM binding z-score was determined as 5.12.

For AACGAAAGGTCGAAGGTGAGTATACCCACCCGAA, the PBM binding z-score stood at 3.06. The value for CGTCCAAGGTCAAGGTCAATGAAAGAGACTCGAA was 4.94; that for CGTTCAAGGTCAAAGGTCAGTGAAGAGATGACGG was 6.76. The value for TCTGCTAGGTCAACGTTGGTCAGCTAATCTGCTA was 1.61. For CAGCATAGGTCAGGGCCAGTATAGGAGGAACGTT, the PBM binding z-score was found to be 1.98. For CGAACTAGGTCATTGACAGGACAATGAATAGTAA, the PBM binding z-score came to 2.47. Take CGAACTAGGTCACCCAGGACAGTGAATACATTGA: the PBM binding z-score came out at 1.93.

Consider TCTTGTAGATCGATAGAGGTTAAGAAAGTGCGCT, for which the PBM binding z-score was found to be 1.52. The value for ATCGAAAGGTCGACCAGGTGAGTATACACCGTTT was 3.1. For TCTAGTTGGTCACGGAGGACACACACGACGGGTA, the PBM binding z-score was found to be 0.424. Consider TCTAGTCGGTCAAAGGTCACACACTCGAAATGCG, for which the PBM binding z-score is 5.97. CCTTAAGGGTCACGAGGTTATAGCACGACGAGCG returned a PBM binding z-score of 5.38. For the sequence CGTCAAAGTTCAACTAAGGTTACGTAAAGCACGC, the PBM binding z-score was found to be 5.4.

Turning to AGTCAAAGTTCAGGACGACGTAACGTAAAGCACG, the PBM binding z-score was 1.67.

For the sequence CCTAGTTGTTCAGGAGGTCACACACCGGATATGA, the PBM binding z-score worked out at 3.76. With AGAATGAGGTCACCAAAGATCAGGGAAACGCTTG, the PBM binding z-score was determined as 5.13. In turn, CCTCGGAGGACAGAAGGTCAAAGCTGTCCGCTTT had a PBM binding z-score of 3.1. In turn, CCTCGGAGGACAACAGGAGGTCATAGCTGCCAGA yielded a PBM binding z-score of 3.15. The value for TCTAGTTGGTCACGGAGGTCACAAACGACGGGTA was 3.15; that for TGTCAATGTTCAAAGGTAACGTAAGTATCCACAC was 0.772.

Regarding TCTAGTTGGTCTAAGGTCACACACTCGAAATGCG, the PBM binding z-score stood at 4.1. For the sequence CCTACTGGTCCAAGGTCATTGATCAGTCAAAGCA, the PBM binding z-score amounted to 3.52.

Sequence ATATGTAGGTTAAGCGTCATTCAGGTTGGTTCGC registered a PBM binding z-score of 0.883. CCTGCGAGGTCATGGTCAGCTAATCTACAGTATG gave a PBM binding z-score of 4.6. Turning to GCTAGTTGGTCAGTAAAATGTCACACACCGGTCG, the PBM binding z-score was -0.14.

The sequence TGTCAACGTTCAAAGGTAACGTAAGTATCCACAC yielded a PBM binding z-score of 0.759. For ACGCGGAGGACAAAGGTCAGAGCTACGCCAGTGA, the PBM binding z-score turned out to be 3.19.

CGAACAAGGTCATTGACAGGACAGTGAATAGTAA yielded a PBM binding z-score of 4.62. AATAAAGGGTCATCGTAGGCCAGAGTACGCACAG: the PBM binding z-score amounted to 5.46. The value for CGTCCAAGGTCGAAGGTCAGTGAAGAGATGACGG was 2.62.
